Reference: paper PMC7862700, “An all-to-all approach to the identification of sequence-specific readers for epigenetic DNA modifications on cytosine”

Key:
Assay in all cases: DAPPL (digital affinity profiling via proximity ligation, sequencing); 10 mM Tris-HCl pH 7.5, 50 mM NaCl, 1 mM DTT, 4% glycerol, room temperature, 30 min; GST-TFs on glutathione beads, 16-mer random dsDNA library, 0.1% formaldehyde crosslink after washing; high values mean tight binding
Settings in all cases: protein: recombinant; tags: N-terminal GST; dsDNA, one strand shown
ERF = target: T1, ERF (Homo sapiens, UniProt P50548 1-548)
T1 sequence: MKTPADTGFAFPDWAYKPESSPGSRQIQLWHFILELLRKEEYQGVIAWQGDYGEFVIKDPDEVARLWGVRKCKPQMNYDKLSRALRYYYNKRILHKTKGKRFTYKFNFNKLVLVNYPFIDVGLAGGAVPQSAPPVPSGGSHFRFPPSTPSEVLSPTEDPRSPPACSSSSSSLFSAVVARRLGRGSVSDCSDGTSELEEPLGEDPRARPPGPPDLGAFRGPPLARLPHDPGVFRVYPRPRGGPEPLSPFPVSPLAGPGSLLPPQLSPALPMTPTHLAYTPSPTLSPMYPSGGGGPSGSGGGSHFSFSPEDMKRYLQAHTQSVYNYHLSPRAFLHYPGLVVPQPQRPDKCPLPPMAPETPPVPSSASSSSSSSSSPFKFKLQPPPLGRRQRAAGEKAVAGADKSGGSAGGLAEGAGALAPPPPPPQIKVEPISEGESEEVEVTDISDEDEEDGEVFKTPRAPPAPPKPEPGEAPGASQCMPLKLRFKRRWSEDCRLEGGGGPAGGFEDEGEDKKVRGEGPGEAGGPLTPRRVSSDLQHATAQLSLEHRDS
Summary of the method: (§1)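 Human transcription factors fused to GST were expressed in yeast, captured on glutathione beads, given DNA barcodes and pooled with a GST-only negative control. Pools were incubated with 200 nmole of a 16-mer random double-stranded DNA library in Tris/NaCl/DTT/glycerol buffer at room temperature for 30 min. They were then washed, crosslinked with 0.1% formaldehyde, proximity-ligated (BsaI/T4 ligase, 1 h, 37 °C), PCR-amplified and sequenced on an Illumina NextSeq500. Binding signal is each 6-mer's read frequency for a factor divided by its frequency for the GST control.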

ETV3L = target: T2, ETV3L (Homo sapiens, UniProt Q6ZN32 1-361)
T2 sequence: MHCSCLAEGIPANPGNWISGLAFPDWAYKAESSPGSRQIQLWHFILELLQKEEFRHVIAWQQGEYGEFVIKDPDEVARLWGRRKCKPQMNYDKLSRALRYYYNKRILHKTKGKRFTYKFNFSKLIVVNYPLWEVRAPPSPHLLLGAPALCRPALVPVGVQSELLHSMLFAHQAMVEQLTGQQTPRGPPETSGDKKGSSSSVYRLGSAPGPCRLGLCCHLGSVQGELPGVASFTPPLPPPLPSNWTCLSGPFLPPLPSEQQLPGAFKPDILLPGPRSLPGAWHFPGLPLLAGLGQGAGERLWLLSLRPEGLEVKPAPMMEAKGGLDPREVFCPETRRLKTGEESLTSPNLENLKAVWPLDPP
Summary of the method: as §1

ETS2 = target: T3, ETS2 (Homo sapiens, UniProt P15036 1-469)
T3 sequence: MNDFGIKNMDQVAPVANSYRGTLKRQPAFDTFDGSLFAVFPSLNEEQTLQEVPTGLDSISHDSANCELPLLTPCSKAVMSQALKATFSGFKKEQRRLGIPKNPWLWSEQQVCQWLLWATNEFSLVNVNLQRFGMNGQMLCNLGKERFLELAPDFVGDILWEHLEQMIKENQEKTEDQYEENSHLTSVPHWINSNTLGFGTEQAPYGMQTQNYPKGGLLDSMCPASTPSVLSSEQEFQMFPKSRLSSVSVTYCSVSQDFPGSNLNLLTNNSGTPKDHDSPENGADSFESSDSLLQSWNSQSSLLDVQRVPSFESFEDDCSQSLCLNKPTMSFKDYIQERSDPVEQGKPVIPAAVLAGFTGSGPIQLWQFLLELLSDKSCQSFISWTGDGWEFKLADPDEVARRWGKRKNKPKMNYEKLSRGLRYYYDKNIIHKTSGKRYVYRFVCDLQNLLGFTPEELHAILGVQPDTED
Summary of the method: as §1

SPDEF = target: T4, SPDEF (Homo sapiens, UniProt O95238 1-335)
T4 sequence: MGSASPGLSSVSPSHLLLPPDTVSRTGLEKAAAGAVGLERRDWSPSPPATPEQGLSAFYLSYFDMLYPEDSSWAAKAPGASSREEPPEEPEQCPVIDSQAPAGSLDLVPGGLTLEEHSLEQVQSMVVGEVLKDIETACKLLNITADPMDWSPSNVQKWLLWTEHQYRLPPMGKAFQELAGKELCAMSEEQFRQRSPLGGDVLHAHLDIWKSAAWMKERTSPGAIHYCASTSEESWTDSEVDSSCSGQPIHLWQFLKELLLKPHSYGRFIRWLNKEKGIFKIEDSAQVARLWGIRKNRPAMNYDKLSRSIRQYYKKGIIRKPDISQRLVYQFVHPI
Summary of the method: as §1

ETV7 = target: T5, ETV7 (Homo sapiens, UniProt Q9Y603 1-341)
T5 sequence: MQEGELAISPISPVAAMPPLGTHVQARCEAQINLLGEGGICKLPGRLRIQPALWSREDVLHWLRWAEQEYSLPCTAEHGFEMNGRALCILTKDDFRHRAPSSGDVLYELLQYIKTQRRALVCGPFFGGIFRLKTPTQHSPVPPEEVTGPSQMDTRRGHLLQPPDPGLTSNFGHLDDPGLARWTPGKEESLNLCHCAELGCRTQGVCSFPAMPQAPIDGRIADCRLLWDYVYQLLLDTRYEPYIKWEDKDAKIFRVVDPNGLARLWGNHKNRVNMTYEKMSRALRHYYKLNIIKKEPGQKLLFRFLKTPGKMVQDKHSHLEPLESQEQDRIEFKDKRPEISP
Summary of the method: as §1

ELF5 = target: T6, ELF5 (Homo sapiens, UniProt Q9UKW6-2 1-255)
T6 sequence: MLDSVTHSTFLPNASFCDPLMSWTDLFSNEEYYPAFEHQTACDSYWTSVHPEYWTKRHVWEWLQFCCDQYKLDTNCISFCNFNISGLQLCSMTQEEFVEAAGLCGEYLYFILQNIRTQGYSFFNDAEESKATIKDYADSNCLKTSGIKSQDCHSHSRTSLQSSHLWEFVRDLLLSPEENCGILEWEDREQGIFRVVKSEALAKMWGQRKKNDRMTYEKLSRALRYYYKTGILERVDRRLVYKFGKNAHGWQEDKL
Summary of the method: as §1

ETV3 = target: T7, ETV3 (Homo sapiens, UniProt P41162-2 1-143)
T7 sequence: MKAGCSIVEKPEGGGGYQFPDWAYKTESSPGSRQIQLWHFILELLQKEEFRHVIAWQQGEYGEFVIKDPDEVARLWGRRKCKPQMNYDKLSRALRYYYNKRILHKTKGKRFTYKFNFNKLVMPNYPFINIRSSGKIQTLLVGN
Summary of the method: as §1

ETV6 = ETV6 (Homo sapiens, UniProt P41212 1-452)
ETV6, sequence (P41212 whole entry): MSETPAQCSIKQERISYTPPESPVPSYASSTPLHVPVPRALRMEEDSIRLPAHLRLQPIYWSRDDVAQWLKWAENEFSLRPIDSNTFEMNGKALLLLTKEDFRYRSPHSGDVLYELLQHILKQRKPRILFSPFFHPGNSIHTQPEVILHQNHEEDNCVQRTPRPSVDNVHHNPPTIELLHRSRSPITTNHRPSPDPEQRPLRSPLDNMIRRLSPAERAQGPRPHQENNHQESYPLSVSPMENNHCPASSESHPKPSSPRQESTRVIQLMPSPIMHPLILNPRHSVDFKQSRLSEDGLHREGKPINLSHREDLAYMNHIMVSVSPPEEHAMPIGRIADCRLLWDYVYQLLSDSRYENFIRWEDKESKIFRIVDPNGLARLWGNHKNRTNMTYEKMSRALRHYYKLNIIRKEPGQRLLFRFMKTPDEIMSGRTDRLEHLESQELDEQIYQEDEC
Summary of the method: as §1

Row | Sequence | binding signal (ERF) | binding signal (ETV3L) | binding signal (ETS2) | binding signal (SPDEF) | binding signal (ETV7) | binding signal (ELF5) | binding signal (ETV3) | binding signal (ETV6)
1 | TTCCCC | 1.46 fold enrichment (6-mer frequency, TF over GST control) | 1.69 fold enrichment (6-mer frequency, TF over GST control) | 1.64 fold enrichment (6-mer frequency, TF over GST control) | 1.43 fold enrichment (6-mer frequency, TF over GST control) | 1.43 fold enrichment (6-mer frequency, TF over GST control) | 2.17 fold enrichment (6-mer frequency, TF over GST control) | 1.89 fold enrichment (6-mer frequency, TF over GST control) | 1.73 fold enrichment (6-mer frequency, TF over GST control)
2 | TGGTGT | 1.19 fold enrichment (6-mer frequency, TF over GST control) | 1.25 fold enrichment (6-mer frequency, TF over GST control) | 1.32 fold enrichment (6-mer frequency, TF over GST control) | 1.23 fold enrichment (6-mer frequency, TF over GST control) | 1.08 fold enrichment (6-mer frequency, TF over GST control) | 1.14 fold enrichment (6-mer frequency, TF over GST control) | 1.25 fold enrichment (6-mer frequency, TF over GST control) | 1.31 fold enrichment (6-mer frequency, TF over GST control)
3 | CTTGTG | 1.59 fold enrichment (6-mer frequency, TF over GST control) | 1.4 fold enrichment (6-mer frequency, TF over GST control) | 1.5 fold enrichment (6-mer frequency, TF over GST control) | 1.41 fold enrichment (6-mer frequency, TF over GST control) | 1.41 fold enrichment (6-mer frequency, TF over GST control) | 1.44 fold enrichment (6-mer frequency, TF over GST control) | 1.51 fold enrichment (6-mer frequency, TF over GST control) | 1.22 fold enrichment (6-mer frequency, TF over GST control)
4 | ATTTTC | 1.38 fold enrichment (6-mer frequency, TF over GST control) | 1.42 fold enrichment (6-mer frequency, TF over GST control) | 1.43 fold enrichment (6-mer frequency, TF over GST control) | 1.34 fold enrichment (6-mer frequency, TF over GST control) | 1.39 fold enrichment (6-mer frequency, TF over GST control) | 1.61 fold enrichment (6-mer frequency, TF over GST control) | 1.42 fold enrichment (6-mer frequency, TF over GST control) | 1.43 fold enrichment (6-mer frequency, TF over GST control)
5 | CAAACC | 1.06 fold enrichment (6-mer frequency, TF over GST control) | 1.18 fold enrichment (6-mer frequency, TF over GST control) | 1.09 fold enrichment (6-mer frequency, TF over GST control) | 1.11 fold enrichment (6-mer frequency, TF over GST control) | 1.02 fold enrichment (6-mer frequency, TF over GST control) | 1.02 fold enrichment (6-mer frequency, TF over GST control) | 1.11 fold enrichment (6-mer frequency, TF over GST control) | 1.1 fold enrichment (6-mer frequency, TF over GST control)
6 | TGCAAA | 1.13 fold enrichment (6-mer frequency, TF over GST control) | 1.15 fold enrichment (6-mer frequency, TF over GST control) | 1.05 fold enrichment (6-mer frequency, TF over GST control) | 1.1 fold enrichment (6-mer frequency, TF over GST control) | 1.09 fold enrichment (6-mer frequency, TF over GST control) | 1.05 fold enrichment (6-mer frequency, TF over GST control) | 1.06 fold enrichment (6-mer frequency, TF over GST control) | 1.06 fold enrichment (6-mer frequency, TF over GST control)
7 | AATCCG | 1.5 fold enrichment (6-mer frequency, TF over GST control) | 1.6 fold enrichment (6-mer frequency, TF over GST control) | 1.7 fold enrichment (6-mer frequency, TF over GST control) | 2.04 fold enrichment (6-mer frequency, TF over GST control) | 1.51 fold enrichment (6-mer frequency, TF over GST control) | 1.74 fold enrichment (6-mer frequency, TF over GST control) | 1.66 fold enrichment (6-mer frequency, TF over GST control) | 1.49 fold enrichment (6-mer frequency, TF over GST control)
8 | CTAAGC | 1.14 fold enrichment (6-mer frequency, TF over GST control) | 1.09 fold enrichment (6-mer frequency, TF over GST control) | 1.15 fold enrichment (6-mer frequency, TF over GST control) | 1.06 fold enrichment (6-mer frequency, TF over GST control) | 1.04 fold enrichment (6-mer frequency, TF over GST control) | 1.07 fold enrichment (6-mer frequency, TF over GST control) | 1.07 fold enrichment (6-mer frequency, TF over GST control) | 1.08 fold enrichment (6-mer frequency, TF over GST control)
9 | GAAGTT | 1.47 fold enrichment (6-mer frequency, TF over GST control) | 1.64 fold enrichment (6-mer frequency, TF over GST control) | 1.71 fold enrichment (6-mer frequency, TF over GST control) | 1.56 fold enrichment (6-mer frequency, TF over GST control) | 1.65 fold enrichment (6-mer frequency, TF over GST control) | 2 fold enrichment (6-mer frequency, TF over GST control) | 1.7 fold enrichment (6-mer frequency, TF over GST control) | 1.93 fold enrichment (6-mer frequency, TF over GST control)
